We go through 51 compounds from PubChem BioAssay AID624491 (Broad Institute, 2012).

The whole screen tested about 1,800 compounds, of which about 1,400 (78%) were called active. Not shown: some 2% with an inconclusive outcome. So high a share suggests a set chosen from earlier hits. Not all results are given here. Results with a measured potency or affinity are listed apart. Values without a mark were called inactive.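 The calls were made as follows: active = fitted curve crossing a set activation limit at or below the highest valid dose tested; inconclusive = flat fit at 30 to 70% activation, or poor fit; inactive = the rest, including signal decreases.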

This experiment in a line: blockers of NLG process in reporter cells – D54 ERlucT cells, luminescence, cherry-picks, dose response (AID 624491).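 Also: signal gain reflects blocked N-linked glycosylation of a luciferase reporter.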 Conditions: D54 ERlucT glycosylation luciferase reporter, 24 h, 100% = twice neutral-control luminescence; series mostly up to 19.5 µM; activation (NLG inhibition): at the top concentration. (In general: In a reporter assay the amount or activity of a reporter protein is the signal.)
As for `Cc1nc2c3cc(F)ccc3n(CCN3CCCCC3)c2s1`, the “activation (NLG inhibition)” value is 35.5%.
On to `NNC(=O)c1ccc2nc(-c3ccc(Br)cc3)cn2c1`, for which the “activation (NLG inhibition)” value is 610%.
Regarding `Cc1ccc(-c2cc(C(=O)N/N=C/c3c[nH]c4ccccc34)[nH]n2)cc1`, the “activation (NLG inhibition)” value was 30.9%.
Next, `COc1ccc(CCn2c(=N)c(C(=O)NC3CCCC3)cc3c(=O)n4ccccc4nc32)cc1OC`: 55.9%.
With `COc1cc2cc(C(c3nnnn3C(C)(C)C)N3CCc4ccccc4C3)c(=O)[nH]c2cc1OC` (stereo unspecified), the “activation (NLG inhibition)” value is 18%.
On to `Cc1cccc(N2CCN(C(=O)c3ccc(Cl)c(S(=O)(=O)NCc4ccco4)c3)CC2)c1C`, for which the “activation (NLG inhibition)” value was 29.6%.
As for `C=CCN(CC=C)C(=O)CN1C(=O)NC(C)(c2ccc3cc(OC)ccc3c2)C1=O` (stereo unspecified), the figure is 3.96% [at 5 µM]; as for `NC(=O)/C=C\C(=O)Nc1cccc(C(F)(F)F)c1`, -15.6%.
Next, `O=S(=O)(Nc1cccc2cccnc12)c1ccc(S(=O)(=O)N2CCCC2)cc1`: -10.1%.
For the compound `Cc1cc(NC(=O)CSc2nc(C3CC3)nc3sc(C)c(C)c23)no1`, the “activation (NLG inhibition)” value is 17.8%.
As for `CCN(CC)C(=O)CSc1nc2c(sc(=S)n2-c2ccccc2)c(=O)n1Cc1ccco1`, the figure is 10.5%; as for `COc1ccc(N(CC(=O)Nc2cc(Cl)ccc2OC)S(=O)(=O)c2c(C)noc2C)cc1`, 15.9%.
As for `Cc1cc(Br)ccc1NC(=O)CCCOc1cc(=O)n(C)c2ccccc12`, the “activation (NLG inhibition)” value is 30.6%.
As to `N#Cc1c(NC(=O)c2cnccn2)sc2c1CCCC2`, the “activation (NLG inhibition)” value is 6.08%.
As for `O=c1cc(N=Nc2ccc(Cl)cc2)[nH]c(=O)[nH]1`, the figure is 34.3% [at 5 µM]; as for `CCCCCCCCn1c2c(c(=N)c3c1CCC3)CCCC2`, 73.5%.
As for `CCOC(=O)c1ccc(-c2ccc(/C=N/NC(=O)CN(c3cccc(C)c3)S(C)(=O)=O)o2)cc1`, the figure is 212%; as for `O=C(N/N=C\c1ccc([N+](=O)[O-])o1)c1cncc(Br)c1`, -28.4%; as for `CC1c2cc3c(cc2CCN1C(=O)c1ccc(Br)cc1)OCCCO3` (stereo unspecified), 40%.
With `COc1cc2c(cc1OC)C(C)N(C(=O)Nc1ccccc1)CC2` (stereo unspecified), the “activation (NLG inhibition)” value is 17.2%.
For the compound `Nc1nonc1-c1nc2ccccc2n1CC(=O)N/N=C\c1ccc(-c2ccc(Cl)cc2)o1`, the “activation (NLG inhibition)” value is 70.3%.
Turning to `Nc1nonc1-c1nc2ccccc2n1Cc1ccccc1`, the “activation (NLG inhibition)” value is 30%.
On to `CCOc1cccc2sc(Nc3nc4ccc(NC(C)=O)cc4s3)nc12`, for which the “activation (NLG inhibition)” value is 29.5%.
Next, `Oc1ccc(NCc2ccccc2OCc2ccccc2)cc1`: 24.1%; `CCc1cccc(CC)c1NC(=O)CN1C2CCCC1CC(NC(=O)Nc1cccc(OC)c1)C2` (stereo unspecified): 119%.
Turning to `Cc1cc(NCCCN(C)C)n2c(nc3ccccc32)c1C#N`, the “activation (NLG inhibition)” value is 23%.
As for `CC1Cc2ccccc2N1C(=O)CSc1nn2c(=O)c(C(C)(C)C)nnc2s1` (stereo unspecified), the figure is 30.3%; as for `COc1ccc(OC)c(N(CC(=O)Nc2cccnc2)S(=O)(=O)c2ccc(C)cc2)c1`, 38.7%.
`COCC(=O)OC/C(O)=C(\C#N)c1nc2ccccc2[nH]1`: the “activation (NLG inhibition)” value is -48.3%.
Take `CC(C)Oc1ccc(C(=O)Nc2ccc3c(c2)n(C)c(=O)n3C)cc1`: the “activation (NLG inhibition)” value was 4.1% [at 5 µM].
Next, `O=C(Nc1cccc2ccccc12)c1ccc([N+](=O)[O-])o1`: -36%; `O=C(NC1CCCC(C(F)(F)F)C1)c1ccc([N+](=O)[O-])o1` (stereo unspecified): -15.2%.
As for `O=C(Nc1ccc(N2CCCC2)c(Cl)c1)c1ccc([N+](=O)[O-])o1`, the figure is -78.1%; as for `O=C(Nc1nc2ccccc2s1)c1ccc([N+](=O)[O-])o1`, 3.59%.
Turning to `CCn1cc([N+](=O)[O-])c(C(=O)Nc2nc(-c3ccc(C)c(C)c3)c(C)s2)n1`, the “activation (NLG inhibition)” value was 57.7%.
On to `O=C(NC(=S)Nc1cccc(S(=O)(=O)NC2=NCCC2)c1)c1cc(-c2ccco2)nc2ccccc12`, for which the “activation (NLG inhibition)” value was 23.7%.
Next, `COc1ccc(/C=C2\COc3ccccc3C2=O)cc1OC`: -3.49%; `C[C@H](CO)N1C[C@H](C)[C@@H](CN(C)Cc2ccccc2)Oc2ccc(NC(=O)CCCCCC(=O)Nc3ccccc3N)cc2C1=O`: 4.91% [at 5 µM]; `COc1ccc(N(C(=O)CCl)C(C(=O)NC2CCCCC2)c2cccnc2)cc1` (stereo unspecified): -95.5%.
Regarding `O=C(NC1CCCCC1)C(c1cccnc1)N(C(=O)CCl)c1cccc(Cl)c1` (stereo unspecified), the “activation (NLG inhibition)” value was -94.9%.
On to `CC(=O)Cn1ncc(Br)c(Br)c1=O`, for which the “activation (NLG inhibition)” value was -52.5%.
As for `CCN1/C(=C/c2sc(-c3ccccc3C)c[n+]2C)Sc2ccccc21`, the “activation (NLG inhibition)” value was -9.29%.
Next, `CCOC(=O)c1c(NC(=O)CCl)sc(C(=O)N(CC)CC)c1C`: 5.73%.
Turning to `COc1ccc(C(=O)/C=C/Sc2nc3ccccc3o2)cc1`, the “activation (NLG inhibition)” value was 5.52%.
In the case of `CCOc1ccc(N(C)S(=O)(=O)c2ccc(-c3cc(C)no3)s2)cc1`, the “activation (NLG inhibition)” value is 39.3%.
`Cc1cccc(N(C)S(=O)(=O)c2ccc(-c3cc(C)no3)s2)c1`: the “activation (NLG inhibition)” value was 32.2%.
As for `O=C1c2ccccc2-c2n[nH]c(=O)c3ccc(N4CCCCC4)c1c23`, the figure is 41.3%; as for `CCn1ncc(C2=NOC(C(=O)NCc3ccc(Cl)cc3)C2)c1C` (stereo unspecified), 20.7%.
As for `COc1cc(C2=NOC(C(=O)NCc3ccc(F)cc3)C2)cc(OC)c1OC` (stereo unspecified), the “activation (NLG inhibition)” value is 13.2%.
As to `O=C(NCc1ccc(OC(F)(F)F)cc1)C1CC(c2ccc(C(F)(F)F)cc2)=NO1` (stereo unspecified), the “activation (NLG inhibition)” value is 5.51%.
Regarding `COc1cccc(S(=O)(=O)Nc2ccc3c(c2)[C@@H]2C[C@@H](CC(=O)NCc4ccc(Cl)cc4)O[C@@H](CO)[C@@H]2O3)c1`, the “activation (NLG inhibition)” value is 21.2%.
